An excerpt weighted towards active compounds, which were near 3.5% of everything screened.
mHTT CaM bind: mutant huntingtin-calmodulin interaction inhibitors – biochemical, AlphaScreen, primary screen | inhibition, % at 15 µM | AID 1671202, 2021 | 190,000 tested, 3.6% active | P42858 | AlphaScreen His-mHTT/GST-CaM binding, luminescence
Pf apPOL inh: Pf-apPOL inhibitors, biochemical, fluorescence; Plasmodium falciparum apicoplast DNA polymerase (apPOL); Recombinant Pf-apPOL, molecular beacon fluorescence, 1.5 h; inhibition, % at 10 µM; 210,000 tested, 0.25% active
Numbers stand for hits; - = inactive; . = no result shown. Rule as the data show it: active = inhibition above about 50%; inactive = the rest.

SMILES	mHTT CaM bind	Pf apPOL inh
CN(C)S(=O)(=O)N1CCCC2(C1)Nc1ccccc1NC2=NCc1ccccc1 (configuration not stated)	54.2	-
COc1ccccc1NCC(O)CC1C(C)=C(C)c2ccccc21 (configuration not stated)	63	-
C=C[C@H](CC(C)C)N(Cc1ccccc1)S(=O)(=O)N(Cc1ccc(OC)cc1)[C@H](C=C)CC(C)C	-	-
CCCCCCCCNc1nc(NCCC)nc(OCC)n1	-	.
O=C(CN1CCC2(CC1)N=C(c1ccccc1)C(=O)N2)Nc1ccccc1	-	-
Cc1nc(C2CCN(C(=O)CCc3c(C)noc3C)CC2)n[nH]1	-	-
CC(=O)Nc1cc(C(=O)N2CCN(c3cc(C)ccc3C)CC2)c2ccc(C)nc2c1	100	-
CCOC(=O)CCC(=O)N1CCCC(COCc2ccccc2)C1 (configuration not stated)	-	-
O=C(Cc1ccc(F)cc1)N(CCCn1ccnc1)c1nc2c(Cl)cccc2s1	90.8	-
COc1cc(C(CC(=O)N2CCCC2)c2c(OC)cc(OC)c3ccc(=O)oc23)cc(OC)c1OC (configuration not stated)	-	-
COc1ccccc1CCC(=O)N1CCCn2nc(-c3ccc(C)cc3)cc2C1	-	-
O=C1CCC[C@@H]2C=C[C@H](c3ccc(Br)cc3)[C@H]3CCN1[C@@H]32	52	-
Cc1[nH]nc(SCC(=O)Nc2cccc(Cl)c2)c1[N+](=O)[O-]	-	-
CCOc1ccc(-c2[nH]nc3c2C(c2ccccc2F)C(C#N)=C(N)O3)c(OCC)c1 (configuration not stated)	51.0	-
Cn1ccc2c(-c3ccc(F)cc3)cc3c(c21)C1CCC3O1 (configuration not stated)	-	-
COc1ccc(N=Cc2cc(Br)cc(Cl)c2O)cc1	-	-
COc1ccc(Br)cc1C=Nc1c(-c2ccco2)nc2ccccn12	-	-
Cn1c(C(=O)NCCCN2CCCCC2)cc2c1CCN(Cc1ccccc1)C2	93.4	-
O=C(Cc1nnc(-c2ccccc2)o1)NC1CC1	-	-
Cc1ccc(CNC(=O)C2CCCN(S(=O)(=O)c3ccc(Br)s3)C2)o1 (configuration not stated)	-	-
CCNC(=O)c1nc(N2CCCC2)c2c(C)scc2n1	-	-
Cc1cccc(CNC(=O)CCC(=O)N2CC3CCCN3c3ccccc32)c1 (configuration not stated)	-	-
COc1ccccc1[C@H]1C(c2ccccc2)=NN(c2ccccc2)[C@@H]1CO	-	-
CC(C)C[C@H](CO)N(Cc1ccccc1)S(=O)(=O)N(Cc1ccccc1)[C@@H](CO)CC(C)C	75	-
CC1CN(C(=O)c2ccc3ccccc3n2)CC1c1nc(-c2ccncc2)no1 (configuration not stated)	-	-
SMILES	mHTT CaM bind	Pf apPOL inh
Nc1ccc(CCc2nc3ccc(N)cc3[nH]2)cc1	-	-
CSc1ccc(N2CC(c3nnc(NC(=O)c4ccc(Cl)cc4)o3)CC2=O)cc1 (configuration not stated)	-	-
O=C(O)C#Cc1ccc([N+](=O)[O-])cc1	-	-
COC(=O)c1cccc(NC(=O)N2CC3CCCN3c3ccccc32)c1 (configuration not stated)	69.4	-
CCOC(=O)N1CCC2(CC1)N=C(c1ccccc1)CC(c1cc(Cl)ccc1O)N2 (configuration not stated)	-	-
COc1cccc(CNC(=O)c2ccc(N3CCNC(c4ccccc4)C3)nc2)c1 (configuration not stated)	-	-
Cc1ccc(-c2nc(C(=O)NCCc3ccccc3)cs2)n1C	99	-
Cc1cc(I)ccc1N1C(=O)C2C3C=CC(CC3)C2C1=O (configuration not stated)	-	-
CC(=O)N1CCc2ccccc2C1C(=O)N1CCN(c2ccc(C)cc2)CC1 (configuration not stated)	-	-
CCC(=O)Nc1ccc(Br)c2cccnc12	-	-
CN(C)c1cccc(C(=O)N2CCC(CCOc3ccccc3F)CC2)c1	95.0	-
CCOCCCNC(=O)c1cc2cc3ccc(C)cc3nc2s1	-	-
N[C@@H]1c2ccccc2C[C@@H]1O	-	.
O=S(=O)(Cc1nc(-c2cccc(Br)c2)no1)c1ccccc1	-	-
COc1ccc(Br)c(/C=C/c2ccc3cccc(O)c3n2)c1	65	-
COc1ccc(N2CCN(C(=O)C3CCCN(c4cn[nH]c(=O)c4)C3)CC2)cc1 (configuration not stated)	-	-
O=C(c1ccc(Cl)cc1)N1CCCC2(CC(c3ccncc3)=CO2)C1 (configuration not stated)	-	-
COc1ccc(-c2ccccc2[C@H]2[C@@H]3C=CCC[C@@]3(C)C(=O)N2Cc2ccccc2)cc1	67	-
Cc1ccc(C(O)=C2C(=O)C(=O)N(CC(=O)O)C2c2cccc([N+](=O)[O-])c2)cc1 (configuration not stated)	-	-
Oc1cccc2ccc(/C=C/c3cc4c(cc3Br)OCO4)nc12	72	-
COc1ccc(OC)c(NC(=O)N2CC(C)Oc3ccc(C)cc32)c1 (configuration not stated)	62.3	-
N#C/C(=C\c1ccc(S(=O)(=O)c2ccc(Cl)cc2)cc1)c1nc2ccccc2[nH]1	-	-
Cc1noc(C2CN(C(=O)Nc3cccc(C)c3C)CC23CCOCC3)n1 (configuration not stated)	-	-
Cc1cc(I)ccc1Nc1c([N+](=O)[O-])cc([N+](=O)[O-])c2cccnc12	-	-
O=C(Nc1ncn[nH]1)c1ccc2nc(-c3ccco3)c(-c3ccco3)nc2c1	-	-
SMILES	mHTT CaM bind	Pf apPOL inh
Cc1ccc(-c2ncccc2O)cc1	-	-
Cc1ccc(S(=O)(=O)N2CCCC(C)(C(=O)NCc3ccc(F)cc3)C2)cc1C (configuration not stated)	89.1	-
O=C(C1CCN(c2cc(N3CCCCC3)ncn2)CC1)N1CCCCCC1	-	-
C[C@@H](c1ccccc1)N1C[C@H](COCc2ccccc2)Oc2cc(N3CCC[C@H]3CO)ccc2S1(=O)=O	-	-
CC1(C)CC(=O)C2=C(C1)N=C1c3ccccc3C(=O)C1C2c1ccc(Cl)cc1 (configuration not stated)	68	-
O=C(CN1CCOCC1)Nc1sc2c(c1C(=O)Nc1ccc(Cl)cc1)CCC2	-	-
O=C1CSC(=O)N1CC(O)COc1ccc(OCC(O)CN2C(=O)CSC2=O)cc1 (configuration not stated)	-	69.6
COc1ccc(NC(=O)c2c(NC(=O)CN3CCCC3)sc3c2CCC3)c(OC)c1	-	-
COc1ccc(CCN2CC(C(=O)N3CCN(c4ccccc4)CC3)CC2=O)cc1OC (configuration not stated)	-	-
NC(=O)c1cc2cc([N+](=O)[O-])ccc2oc1=Nc1ccccc1F	-	-
